The text below walks through data of PubChem BioAssay.

Experiment [1] can be described thus: signal quenchers or enhancers, Cy5 substrate/SSB – biochemical, NIH Clinical Collection, E. coli SSB, artefact control for HCV NS3 helicase inhibitor project (AID 743268; call rule not given here). Conditions: Cy5-oligo bound E. coli SSB, fluorescence interference.
Experiment [2] has as its system Hepatitis C virus NS3 helicase. Nature of the experiment: blockers of NS3h binding to DNA – biochemical, fluorescence polarization, NIH Clinical Collection, primary screen (AID 743270; call rule not given here). The settings on record: NS3 helicase binding to Cy5-dT15 DNA, stronger effect = higher value, concentration not given here.
Experiment [3] concerns the target Single-stranded DNA-binding protein (Escherichia coli (strain K12)) (UniProt P0AGE0). Nature of the experiment: SSB-ssDNA binding inhibitors – biochemical, fluorescence polarization, NIH Clinical Collection, counter-screen for HCV NS3 helicase inhibitor project (AID 743271; in the data active means inhibition above about 28%). Conditions: E. coli SSB-DNA binding, stronger effect = higher value, concentration not given here. Background: Polarisation of emitted light reports the rotation of a fluorescent probe.

Experiment [4] is described as follows: compounds distorting NS3 helicase fluorescence signal – biochemical, NIH Clinical Collection, artefact control for HCV NS3 helicase inhibitor project (AID 743272; call rule not given here;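 further: HCV NS3 helicase with a Cy5 labelled single stranded DNA probe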). The settings on record: fluorescence interference counterscreen, HCV NS3 helicase assay; stronger effect = lower value.
The target of experiment [5] is 6-phosphogluconate dehydrogenase, decarboxylating (Homo sapiens) (UniProt P52209). In words: inhibition of human phosphogluconate dehydrogenase – biochemical, recombinant enzyme, NADPH absorbance, primary screen (AID 1159550;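 active means at least 20% inhibition of 6-phosphogluconate dehydrogenase activity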). Conditions: recombinant 6PGD, NADPH absorbance 341 nm; at 10 µM; stronger effect = higher value.
Chain of 6-phosphogluconate dehydrogenase, decarboxylating (Homo sapiens) (P52209 whole entry, looked up): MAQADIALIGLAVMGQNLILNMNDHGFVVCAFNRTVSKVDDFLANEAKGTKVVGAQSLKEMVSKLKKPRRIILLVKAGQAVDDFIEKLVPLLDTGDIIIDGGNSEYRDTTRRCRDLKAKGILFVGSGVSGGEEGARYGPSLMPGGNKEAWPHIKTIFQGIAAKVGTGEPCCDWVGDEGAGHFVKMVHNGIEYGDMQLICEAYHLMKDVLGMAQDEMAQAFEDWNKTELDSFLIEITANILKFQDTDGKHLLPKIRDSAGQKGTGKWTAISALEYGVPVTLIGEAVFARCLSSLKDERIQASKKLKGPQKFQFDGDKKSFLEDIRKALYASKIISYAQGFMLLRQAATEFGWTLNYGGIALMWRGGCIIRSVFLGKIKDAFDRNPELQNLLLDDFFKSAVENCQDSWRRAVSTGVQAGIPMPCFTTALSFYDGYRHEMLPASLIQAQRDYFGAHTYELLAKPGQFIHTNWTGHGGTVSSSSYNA
The nature of experiment [6]: MELAS cybrid and Rieske KO viability enhancers – cell-based, MELAS cybrids, Rieske KO mouse fibroblasts, CellTiter-Glo, primary screen (AID 1508586;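 active means mean z-score across replicates of 1.96 or higher in either the MELAS or the Rieske mutant cell line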;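 further: z relative to plate mean and SD of compound and empty wells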). Conditions: low glucose. (In ATP-based viability assays light output follows the ATP content of the culture.)
Experiment [7] deals with NAD(+) hydrolase SARM1 (Homo sapiens) (UniProt Q6SZW1). In words: blocking NAD cleavage by SARM1 SAM-TIR – cell lysate, NAD-Glo luminescence (AID 1508614;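 active means compound whose remaining NAD level is above about 45 nM, limit read from the data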). The settings on record: SAM-TIR HEK293T lysate NADase, at 1 µM, stronger effect = higher value.
Chain of NAD(+) hydrolase SARM1 (Homo sapiens) (Q6SZW1 whole entry, looked up, the tested form may be a part): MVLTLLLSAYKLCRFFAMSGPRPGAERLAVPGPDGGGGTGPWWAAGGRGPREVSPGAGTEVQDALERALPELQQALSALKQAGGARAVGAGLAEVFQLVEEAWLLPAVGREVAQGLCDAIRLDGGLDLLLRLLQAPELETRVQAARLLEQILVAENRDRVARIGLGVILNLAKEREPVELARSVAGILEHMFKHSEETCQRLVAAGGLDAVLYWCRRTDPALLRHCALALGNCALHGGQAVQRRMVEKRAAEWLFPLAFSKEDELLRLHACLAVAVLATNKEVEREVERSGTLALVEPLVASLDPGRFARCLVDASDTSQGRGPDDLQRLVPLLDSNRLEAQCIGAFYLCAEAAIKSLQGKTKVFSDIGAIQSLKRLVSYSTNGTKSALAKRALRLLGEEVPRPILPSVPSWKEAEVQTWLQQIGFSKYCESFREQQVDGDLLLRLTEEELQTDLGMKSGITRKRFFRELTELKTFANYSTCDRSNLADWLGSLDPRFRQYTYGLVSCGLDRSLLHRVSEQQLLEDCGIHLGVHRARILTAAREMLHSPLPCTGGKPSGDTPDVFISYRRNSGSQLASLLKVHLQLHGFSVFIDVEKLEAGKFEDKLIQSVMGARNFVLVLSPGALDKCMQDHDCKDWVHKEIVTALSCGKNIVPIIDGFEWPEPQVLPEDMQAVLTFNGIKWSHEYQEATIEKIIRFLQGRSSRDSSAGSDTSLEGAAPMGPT
The target in experiment [8] is Mitogen-activated protein kinase 7 (Homo sapiens) (UniProt Q13164). Nature of the experiment: Gal4-ERK5 driven luciferase induction – cell-based, HTS, primary screen (AID 1508626;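 active means luciferase signal above three times the same-plate solvent-only control wells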;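 further: luciferase driven by Gal4-ERK5 fusion binding five Gal4 sites before minimal TATA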). The settings on record: HeLa Gal4-ERK5 transactivation, 18 h, at 5 µM, stronger effect = higher value.
Chain of Mitogen-activated protein kinase 7 (Homo sapiens) (Q13164 whole entry, looked up, the tested form may be a part): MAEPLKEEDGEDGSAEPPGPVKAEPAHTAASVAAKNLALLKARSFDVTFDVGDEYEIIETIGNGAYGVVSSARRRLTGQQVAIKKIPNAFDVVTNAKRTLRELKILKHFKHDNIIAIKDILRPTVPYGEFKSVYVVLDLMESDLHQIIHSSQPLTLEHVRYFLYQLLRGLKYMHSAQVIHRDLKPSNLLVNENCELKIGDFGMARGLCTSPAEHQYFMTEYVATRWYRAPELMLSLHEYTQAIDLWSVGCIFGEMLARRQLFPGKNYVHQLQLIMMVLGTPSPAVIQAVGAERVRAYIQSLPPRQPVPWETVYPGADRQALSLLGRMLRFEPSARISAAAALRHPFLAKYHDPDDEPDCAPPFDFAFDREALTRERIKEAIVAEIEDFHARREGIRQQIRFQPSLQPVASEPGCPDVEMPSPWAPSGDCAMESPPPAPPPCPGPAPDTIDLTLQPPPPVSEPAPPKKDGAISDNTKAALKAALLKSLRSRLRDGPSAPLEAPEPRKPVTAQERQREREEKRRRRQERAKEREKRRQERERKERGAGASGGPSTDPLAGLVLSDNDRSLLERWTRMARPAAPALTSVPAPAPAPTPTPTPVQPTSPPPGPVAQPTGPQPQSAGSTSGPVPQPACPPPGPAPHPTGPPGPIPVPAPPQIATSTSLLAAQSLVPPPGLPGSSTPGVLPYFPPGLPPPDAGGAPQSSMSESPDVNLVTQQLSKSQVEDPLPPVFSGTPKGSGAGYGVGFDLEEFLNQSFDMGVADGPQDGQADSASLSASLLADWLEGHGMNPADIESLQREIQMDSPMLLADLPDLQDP
Experiment [9] in a line: galactose survival enhancers in mitochondrial complex I cybrids – cell-based, galactose medium, ATP luminescence, primary screen (AID 1645843;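 active means z-score of at least 1.8 in each of two replicates, scored against plate mean and spread of sample wells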;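 further: positive z means more ATP and so rescue of galactose-driven cybrid death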). Conditions: complex I mutant cybrid cells, 72 h, stronger effect = higher value.
For experiment [10], the system named is F380Y. Nature of the experiment: BK channel mutant inhibitors and activators – cell-based, U2OS BacMam, thallium flux, beta subunits, selectivity assay, profiling panel (AID 1259406).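 Further: initial slope of Thallos dye fluorescence rise after thallium is added; log ratio against the mean of 0.3% DMSO vehicle wells on the same plate.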 Conditions: U2OS BacMam BK variants, at 30 µM.
The subject of experiment [11] is F380Y/beta2Delta. The experiment is described as above. Conditions: U2OS BacMam BK variants, at 30 µM.
The target in experiment [12] is Calcium-activated potassium channel subunit alpha-1 (Homo sapiens) + Leucine-rich repeat-containing protein 26 (Homo sapiens) (UniProt Q12791+Q2I0M4). The description is as above. The settings on record: U2OS BacMam BK variants, F380Y/Slo1WT/gamma1, at 30 µM.
Chain of Calcium-activated potassium channel subunit alpha-1 (Homo sapiens) + Leucine-rich repeat-containing protein 26 (Homo sapiens) (Q2I0M4 whole entry, looked up, one chain of several): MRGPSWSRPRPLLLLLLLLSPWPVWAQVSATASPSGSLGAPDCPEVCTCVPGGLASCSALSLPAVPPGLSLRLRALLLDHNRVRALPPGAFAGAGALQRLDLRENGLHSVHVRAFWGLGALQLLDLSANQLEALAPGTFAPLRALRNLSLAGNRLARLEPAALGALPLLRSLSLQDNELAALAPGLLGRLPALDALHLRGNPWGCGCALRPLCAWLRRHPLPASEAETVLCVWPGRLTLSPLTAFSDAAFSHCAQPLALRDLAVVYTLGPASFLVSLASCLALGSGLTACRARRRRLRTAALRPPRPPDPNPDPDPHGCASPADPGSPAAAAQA
Experiment [13] deals with R275C. The description is as above. Conditions: U2OS BacMam BK variants, at 30 µM.
For experiment [14], the system named is R275C/beta1. The experiment is described as above. The settings on record: U2OS BacMam BK variants, at 30 µM.
Experiment [15] has as its system R275C/beta2Delta. Described as above. The settings on record: U2OS BacMam BK variants, at 30 µM.
Experiment [16] can be described thus: P. berghei load reduction in hepatocytes – cell-based, HepG2, luciferase luminescence, HepG2 viability, primary screen (AID 624349; in the data active means parasite load remaining mostly below about 12%, no sharp cut-off; inactive means mostly above about 10%;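 further: 100% = mean of DMSO negative control wells on the same plate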). The settings on record: P. berghei liver stage in HepG2, luciferase luminescence, concentration not given here; parasite load remaining: stronger effect = lower value; viability: measured here: HepG2 viability without parasites.
Experiment [17] in a line: viability loss with induced miR-34 in A549 – imaging, A549 dox-inducible miR-34, nuclei and caspase counts, primary screen (AID 1347080;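 active means compounds whose cell count with miR-34 switched on is under 0.7 times the count with it off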). Conditions: A549 miR-34 inducible, Hoechst nuclei count, 48 h.
A short description of experiment [18]: modulation of C. elegans fzo-1 (AID 1259413; call rule not given here;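 further: fzo-1 mutant C. elegans worms in liquid wells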). The settings on record: C. elegans fzo-1 modulator screen, mean read-out; stronger effect = higher value.
Experiment [19] can be described thus: EMT-state selective cytotoxicity in co-culture – imaging, PC-3E GFP, TEM4-18 mCherry, primary screen (AID 1345086;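 active means compounds killing one labelled cell type while sparing the other, by normalised counts and ratio limits, not self-fluorescent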;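 further: cells exposed to compound for 72 h before imaging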;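 on red/green cell ratio (normalised): normalised mesenchymal count divided by normalised epithelial count so high means epithelial killing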). Conditions: PC-3E GFP / TEM4-18 mCherry co-culture, imaging cell counts, at 1 µM.
[20] abbreviates: MELAS cybrid survival, CellTiter-Glo 48 h, stronger effect = higher value.
Where [21] appears, read: Rieske KO mouse fibroblast survival, CellTiter-Glo 72 h.
Where [22] appears, read: stronger effect = lower value, cell number ratio, induced over uninduced.
Where [23] appears, read: measured here: relative caspase fold change +Dox/-Dox.
Setting [24] is: measured here: total cells with miR-34 induction, stronger effect = lower value.
The mark [25] stands for this setting: measured here: total cells without miR-34 induction.

“And” between values parts separate entries of the source, which are not always exact repeats. Identical values can stand only once. The source made the active and inactive calls.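 How the source made its calls, unless noted: active means thallium flux through the channel raised or lowered by more than 3 SD from vehicle-only wells, actives on both sides; inactive means the rest.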

One may read the inhibition as the drop in the measured response relative to a control, in per cent. `C[C@]12CC[C@@H]3c4ccc(O)cc4CC[C@H]3[C@@H]1CC[C@@H]2O`: the fluorescence ratio in [1] is 1 (inactive); in experiment [4], 0.97 (inactive). Further, the inhibition in experiment [2] was 2.77% (inactive); in experiment [3], -0.87% (inactive); in [5], -7.69% (inactive). Moreover, the z-score in experiment [6] (setting [20]) is 1.01 (inactive) and 0.292 (inactive); in experiment [6] (setting [21]) it was -0.193 and 1.1; in [9] it was 0.115 (inactive) and -0.055 (inactive). Moreover, in [7], the remaining NAD was 10 nM (inactive). In experiment [8], the luciferase signal was 184 AU (inactive). Moreover, the log fold change Tl+ flux in [10] was 0.0249 (inactive); in experiment [11], -0.0581 (inactive); in experiment [12], 0.072 (inactive); in experiment [13], 0.021 (inactive); in experiment [14], 0.0222 (inactive); in experiment [15], -0.0294 (inactive).

Usually viability stands for a read-out of living cells in per cent, often relative to untreated cells. On to `CCCCC(=O)O[C@H]1CC[C@H]2[C@@H]3CCc4cc(O)ccc4[C@H]3CC[C@]12C`, for which, in experiment [16], the parasite load remaining is 36.5% (inactive). The viability in [16] was 98.1%. In addition, the fluorescence ratio is 1.02 (inactive) in experiment [1] and 0.91 (inactive) in experiment [4]. Further, the inhibition in [2] is 3.18% (inactive); in experiment [3], 4.1% (inactive); in experiment [5], 6.29% (inactive). Moreover, the fold change in [17] (setting [22]) is 1 (inactive); in [17] (setting [23]), 2.83. Besides, the cell count in experiment [17] (setting [24]) worked out at 6120; in experiment [17] (setting [25]), 6090. The z-score in experiment [6] (setting [20]) was -1.02 (inactive); in experiment [6] (setting [21]) it was -0.171; in [9], -1.51 (inactive). In experiment [7], the remaining NAD is 10 nM (inactive). Also, the luciferase signal in [8] was 84 AU (inactive). For the same compound, the log fold change Tl+ flux in experiment [10] was 0.0324 (inactive); in experiment [11], 0.0462 (inactive); in [12] it was 0.00253 (inactive); in experiment [13], 0.0329 (inactive); in [14] it was 0.0221 (inactive); in experiment [15], -0.00327 (inactive).

`OC[C@H]1O[C@@H](Oc2cc(O)cc(/C=C/c3ccc(O)cc3)c2)[C@H](O)[C@@H](O)[C@@H]1O`: the parasite load remaining in experiment [16] was 100% (inactive). The viability in experiment [16] was 78.3%. For the same compound, the figures for the fluorescence ratio in experiment [1] and in experiment [4] were 1 (inactive) and 0.98 (inactive), respectively. In addition, the inhibition in [2] is 3.56% (inactive); in experiment [3] it was 10.7% (inactive); in experiment [5] it was 15% (inactive). For the same compound, in experiment [18], the mean signal is 254 (inactive). Also, the log fold change Tl+ flux was 0.0295 (inactive) in [10]; -0.0576 (inactive) in experiment [11]; -0.0684 (inactive) in [12]; -0.101 (inactive) in experiment [13]; -0.0629 (inactive) in experiment [14]; -0.0169 (inactive) in experiment [15].

Consider `O=C(O)[C@H](O)[C@@](O)(Cc1ccc(O)cc1)C(=O)O`, for which the inhibition in [5] was 12.5% (inactive). Besides, the red/green cell ratio (normalised) in experiment [19] (actives lie on both sides, counts scaled to control wells, 1 = unselective) is 1.3 (inactive). Also, the normalised cell number was found to be 0.73 in [19] (measured here: epithelial PC-3E GFP cell survival) and 0.94 in [19] (measured here: mesenchymal TEM4-18 mCherry cell survival).

Consider `C#C[C@]1(OC(C)=O)CC[C@H]2[C@@H]3CCC4=CC(=O)CC[C@@H]4[C@H]3CC[C@@]21C`, for which the parasite load remaining in experiment [16] was 26.4% (inactive). In experiment [16], this compound gave a viability of 96.7%. The fluorescence ratio in [1] was 1.05 (inactive); in experiment [4] it was 0.89 (inactive). Besides, the inhibition was -3.18% (inactive) in [2], 7.15% (inactive) in experiment [3] and -1.74% (inactive) in experiment [5]. Moreover, the results for the fold change in [17] (setting [22]) and in experiment [17] (setting [23]) were 0.989 (inactive) and 1.09, respectively. The cell count in experiment [17] (setting [24]) came out at 9170; in experiment [17] (setting [25]), 9280. Also, the remaining NAD in experiment [7] was 24 nM (inactive). In addition, in experiment [8], the luciferase signal was 28 AU (inactive). Also, the z-score in experiment [9] is -1.36 (inactive). For the same compound, the log fold change Tl+ flux is -0.0982 (inactive) in [10]; -0.0589 (inactive) in experiment [11]; -0.0258 (inactive) in experiment [12]; -0.00546 (inactive) in experiment [13]; 0.0232 (inactive) in experiment [14]; 0.0192 (inactive) in [15].
